From the supplement of paper PMC8728848
This is one part of a sample in which the strongest signals are shown more often than they occur.

Key:
Experiment in all cases: glycan array binding signal (z-score within array); higher = stronger binding
Settings in all cases: glycan notation: IUPAC condensed, linker removed
[1] = molecular target: Fuc(a1-2)Gal(b1-3)GalNAc(b1-4)[Neu5Ac(a2-3)]Gal(b1-4)Glc
Outline: (§1)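 Glycan array data were curated from 3228 arrays in the Consortium for Functional Glycomics database and kept only where the protein sequence was available. Glycan names were converted to IUPAC-condensed notation, and columns mapping to the same glycan were averaged. The binding signal is a within-array Z-score, averaged across arrays of the same protein sequence at different concentrations or buffers and across linkers. Negative Z-scores can be read as non-binding.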

[2] = molecular target: Fuc(a1-2)Gal(b1-4)Glc6S
Outline: as §1

[3] = molecular target: Fuc(a1-2)Gal(b1-4)GlcNAc
Outline: as §1

[4] = molecular target: Fuc(a1-2)Gal3S(b1-4)GlcNAc
Outline: as §1

[5] = molecular target: Fuc(a1-2)[Gal(a1-3)]Gal(b1-3)GlcNAc(b1-3)GalNAc
Outline: as §1

[6] = molecular target: Fuc(a1-2)[Gal(a1-3)]Gal(b1-3)GlcNAc(b1-6)GalNAc
Outline: as §1

[7] = molecular target: Fuc(a1-2)[Gal(a1-3)]Gal(b1-4)Glc
Outline: as §1

[8] = molecular target: Fuc(a1-2)[Gal(a1-3)]Gal(b1-4)GlcNAc(b1-2)Man(a1-3)[Fuc(a1-2)[Gal(a1-3)]Gal(b1-4)GlcNAc(b1-2)Man(a1-6)]Man(b1-4)GlcNAc(b1-4)[Fuc(a1-6)]GlcNAc
Outline: as §1

[9] = molecular target: Fuc(a1-2)[GalNAc(a1-3)]Gal(b1-3)GlcNAc(b1-3)GalNAc
Outline: as §1

[10] = molecular target: Fuc(a1-2)[GalNAc(a1-3)]Gal(b1-4)GlcNAc(b1-3)GalNAc
Outline: as §1

[11] = molecular target: Fuc(a1-2)[GalNAc(a1-3)]Gal(b1-4)GlcNAc(b1-6)GalNAc
Outline: as §1

[12] = molecular target: Fuc(a1-2)[GalNAc(a1-3)]Gal(b1-4)[Fuc(a1-3)]GlcNAc(b1-3)GalNAc
Outline: as §1

[13] = molecular target: Fuc(a1-3)[Gal(b1-4)]GlcNAc(b1-3)Gal(b1-3)[Fuc(a1-4)]GlcNAc
Outline: as §1

[14] = molecular target: Fuc(a1-3)[Gal3S(b1-4)]GlcNAc6S
Outline: as §1

[15] = molecular target: Fuc(a1-3)[GalNAc(b1-4)]GlcNAc
Outline: as §1

[16] = molecular target: Gal(a1-4)GlcNAc
Outline: as §1

[17] = molecular target: Gal(b1-3)Gal
Outline: as §1

[18] = molecular target: Gal(b1-3)Gal(b1-4)GlcNAc
Outline: as §1

[19] = molecular target: Gal(b1-3)GalNAc(b1-4)Gal(b1-4)Glc
Outline: as §1

[20] = molecular target: Gal(b1-3)GlcNAc
Outline: as §1

[21] = molecular target: Gal(b1-3)GlcNAc(b1-6)Gal(b1-4)GlcNAc
Outline: as §1

[22] = molecular target: Gal(b1-4)GlcNAc(b1-2)[Gal(b1-4)GlcNAc(b1-4)]Man(a1-3)[Gal(b1-4)GlcNAc(b1-2)Man(a1-6)]Man(b1-4)GlcNAc(b1-4)GlcNAc
Outline: as §1

[23] = molecular target: Gal(b1-4)GlcNAc(b1-2)[Gal(b1-4)GlcNAc(b1-6)]Man(a1-6)[Gal(b1-4)GlcNAc(b1-2)Man(a1-3)]Man(b1-4)GlcNAc(b1-4)GlcNAc
Outline: as §1

[24] = molecular target: Gal(b1-4)GlcNAc(b1-3)Gal(b1-4)GlcNAc(b1-3)Gal(b1-4)GlcNAc(b1-3)Gal(b1-4)GlcNAc(b1-3)Gal(b1-4)GlcNAc(b1-2)Man(a1-3)[Gal(b1-4)GlcNAc(b1-3)Gal(b1-4)GlcNAc(b1-3)Gal(b1-4)GlcNAc(b1-3)Gal(b1-4)GlcNAc(b1-3)Gal(b1-4)GlcNAc(b1-2)Man(a1-6)]Man(b1-4)GlcNAc(b1-4)[Fuc(a1-6)]GlcNAc
Outline: as §1

[25] = molecular target: Gal(b1-4)GlcNAc(b1-3)Gal(b1-4)GlcNAc(b1-3)Gal(b1-4)GlcNAc(b1-3)Gal(b1-4)GlcNAc(b1-3)Gal(b1-4)GlcNAc(b1-2)[Gal(b1-4)GlcNAc(b1-3)Gal(b1-4)GlcNAc(b1-3)Gal(b1-4)GlcNAc(b1-3)Gal(b1-4)GlcNAc(b1-3)Gal(b1-4)GlcNAc(b1-6)]Man(a1-6)[Gal(b1-4)GlcNAc(b1-3)Gal(b1-4)GlcNAc(b1-3)Gal(b1-4)GlcNAc(b1-3)Gal(b1-4)GlcNAc(b1-3)Gal(b1-4)GlcNAc(b1-2)Man(a1-3)]Man(b1-4)GlcNAc(b1-4)[Fuc(a1-6)]GlcNAc
Outline: as §1

[26] = molecular target: Gal(b1-4)GlcNAc(b1-3)[Fuc(a1-3)GlcNAc(b1-6)]Gal(b1-4)Glc
Outline: as §1

[27] = molecular target: Gal3S(b1-4)Glc
Outline: as §1

[28] = molecular target: Gal3S(b1-4)[Fuc(a1-3)]Glc6S
Outline: as §1

[29] = molecular target: Gal4S(b1-4)GlcNAc
Outline: as §1

[30] = molecular target: GalNAc(a1-3)GalNAc(b1-3)Gal(a1-4)Gal(b1-4)GlcNAc
Outline: as §1

B1: Pwp1 (Candida glabrata) (protein)
chain: MGSSHHHHHHSSGLVPRGSHMASANPISITNVCQFPDNWARTAGFQATTVRLGLTIASNTYKELLNYPGLFNFATQKATVTQPNFSISGFPFFTGLYGLTVWPINLLVELQGYFVPPESGNYTFTLQGSDDAAILFFANPSTFACGSQNDWPQPREADITVTDTLVPSRTLYLVKGVAYPIRIAYYNGSGDGKLNVSFKDPSGTTHTDWKGYVWQYSNTCSTCTYT
Question: What does the source list for B1?
Answer: glycan array binding signal (z-score) [1]: 2.14; glycan array binding signal (z-score) [2]: -0.871; glycan array binding signal (z-score) [3]: 0.296; glycan array binding signal (z-score) [4]: 0.714; glycan array binding signal (z-score) [5]: 0.778; glycan array binding signal (z-score) [6]: 0.51; glycan array binding signal (z-score) [7]: -0.087; glycan array binding signal (z-score) [8]: 0.301; glycan array binding signal (z-score) [9]: 2.44; glycan array binding signal (z-score) [10]: 2.36; glycan array binding signal (z-score) [11]: 0.906; glycan array binding signal (z-score) [12]: -0.825; glycan array binding signal (z-score) [13]: 3.12; glycan array binding signal (z-score) [14]: 1.94; glycan array binding signal (z-score) [15]: -1.67; glycan array binding signal (z-score) [16]: 0.974; glycan array binding signal (z-score) [17]: 0.861; glycan array binding signal (z-score) [18]: -0.314; glycan array binding signal (z-score) [19]: 1.92; glycan array binding signal (z-score) [20]: 0.448; glycan array binding signal (z-score) [21]: -1.46; glycan array binding signal (z-score) [22]: -0.345; glycan array binding signal (z-score) [23]: 0.454; glycan array binding signal (z-score) [24]: -0.637; glycan array binding signal (z-score) [25]: -3.11; glycan array binding signal (z-score) [26]: -1; glycan array binding signal (z-score) [27]: 0.803; glycan array binding signal (z-score) [28]: -0.627; glycan array binding signal (z-score) [29]: 0.267; glycan array binding signal (z-score) [30]: -0.037
